PubChem BioAssay
Calls of active or inactive are those of the source. Unless noted, the rule behind the calls is not given here.

Legend:
[1] = anti-His antibody binders, primary screen, artefact control for SMM control protein annotation, biochemical, small-molecule microarray, 635 nm fluorescence (AID 1128); conditions: anti-His Alexa647 antibody binding, higher = more signal;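 note: score merges feature fluorescence with signal-to-noise for each printed compound spot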
[2] = system: Human papillomavirus type 1a E7 protein (residues 1-88); experiment: HPV1a E7 small-molecule binders, primary screen, biochemical, small-molecule microarray, residues 1-88, 635 nm (AID 1129); conditions: small-molecule microarray binding, fluorescence 635 nm; higher = more signal
[3] = target: Focal adhesion kinase 1 (Homo sapiens) (UniProt Q05397); experiment: small-molecule microarray binders of FAK, primary screen, biochemical, 635/667 nm fluorescence, BSA, DTT (AID 1130); conditions: PTK2 binding, 635 nm fluorescence, higher = more signal;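 note: composite of spot emission at 667 nm and signal to noise over triplicate slides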
Focal adhesion kinase 1 (Homo sapiens), sequence (Q05397 whole entry, looked up): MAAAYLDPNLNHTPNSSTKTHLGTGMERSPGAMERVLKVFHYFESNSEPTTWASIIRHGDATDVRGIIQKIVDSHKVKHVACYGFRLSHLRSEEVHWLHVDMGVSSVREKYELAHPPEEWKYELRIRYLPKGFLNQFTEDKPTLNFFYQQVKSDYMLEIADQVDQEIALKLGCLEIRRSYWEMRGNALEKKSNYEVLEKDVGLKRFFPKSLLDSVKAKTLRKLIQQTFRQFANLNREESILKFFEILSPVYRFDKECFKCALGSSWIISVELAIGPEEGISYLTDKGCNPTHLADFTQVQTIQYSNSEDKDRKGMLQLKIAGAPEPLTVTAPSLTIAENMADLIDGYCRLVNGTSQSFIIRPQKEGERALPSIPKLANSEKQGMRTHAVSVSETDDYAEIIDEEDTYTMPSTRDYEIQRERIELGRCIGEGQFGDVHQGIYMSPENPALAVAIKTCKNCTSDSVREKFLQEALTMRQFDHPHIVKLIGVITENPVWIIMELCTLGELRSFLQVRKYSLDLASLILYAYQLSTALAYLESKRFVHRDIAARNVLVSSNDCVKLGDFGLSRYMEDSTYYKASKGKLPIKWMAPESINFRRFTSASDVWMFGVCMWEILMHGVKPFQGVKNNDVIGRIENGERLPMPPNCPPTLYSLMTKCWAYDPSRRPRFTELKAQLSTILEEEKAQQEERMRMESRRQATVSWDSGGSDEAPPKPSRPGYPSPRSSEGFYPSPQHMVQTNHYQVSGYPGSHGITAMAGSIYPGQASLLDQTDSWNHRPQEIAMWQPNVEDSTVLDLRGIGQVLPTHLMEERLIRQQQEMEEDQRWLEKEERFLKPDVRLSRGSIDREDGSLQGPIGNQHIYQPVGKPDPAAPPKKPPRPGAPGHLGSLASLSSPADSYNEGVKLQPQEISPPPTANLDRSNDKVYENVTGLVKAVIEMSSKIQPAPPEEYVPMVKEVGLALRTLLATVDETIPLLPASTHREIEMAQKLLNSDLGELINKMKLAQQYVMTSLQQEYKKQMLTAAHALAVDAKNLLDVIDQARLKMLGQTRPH

[4] = system: Fibrinogen (Alexa647-labelled); experiment: fibrinogen binders on compound microarrays, profiling panel, artefact control for SMM control-protein annotation, biochemical, small-molecule microarray, 635/667 nm fluorescence (AID 1131); conditions: fibrinogen-A647 binding fluorescence, higher = more signal;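 note: z-score merges 667 nm fluorescence with per-spot signal-to-noise over triplicate slides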
[5] = target: Follistatin (Homo sapiens) (UniProt P19883); experiment: follistatin binders on small-molecule microarrays, primary screen, biochemical, small-molecule microarray, 635/667 nm fluorescence (AID 1132); conditions: FST binding, 635 nm fluorescence, higher = more signal
Follistatin (Homo sapiens), sequence (P19883 whole entry, looked up): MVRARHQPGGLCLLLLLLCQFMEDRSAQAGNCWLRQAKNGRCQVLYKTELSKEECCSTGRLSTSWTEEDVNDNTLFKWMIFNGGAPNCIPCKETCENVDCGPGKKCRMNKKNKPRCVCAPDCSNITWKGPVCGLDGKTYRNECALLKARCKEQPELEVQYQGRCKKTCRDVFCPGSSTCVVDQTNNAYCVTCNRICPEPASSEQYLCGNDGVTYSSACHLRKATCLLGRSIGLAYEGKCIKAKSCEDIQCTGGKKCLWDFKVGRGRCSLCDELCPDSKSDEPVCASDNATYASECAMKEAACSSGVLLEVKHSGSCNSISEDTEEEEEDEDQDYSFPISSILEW

[6] = target: Fibroblast growth factor 2 (Homo sapiens) (UniProt P09038); experiment: FGF2 binders on small-molecule microarrays, primary screen, biochemical, small-molecule microarray, 635/667 nm fluorescence (AID 1133); conditions: small-molecule microarray binding, FGF2, fluorescence 635/667; higher = more signal
Fibroblast growth factor 2 (Homo sapiens), sequence (P09038 whole entry, looked up): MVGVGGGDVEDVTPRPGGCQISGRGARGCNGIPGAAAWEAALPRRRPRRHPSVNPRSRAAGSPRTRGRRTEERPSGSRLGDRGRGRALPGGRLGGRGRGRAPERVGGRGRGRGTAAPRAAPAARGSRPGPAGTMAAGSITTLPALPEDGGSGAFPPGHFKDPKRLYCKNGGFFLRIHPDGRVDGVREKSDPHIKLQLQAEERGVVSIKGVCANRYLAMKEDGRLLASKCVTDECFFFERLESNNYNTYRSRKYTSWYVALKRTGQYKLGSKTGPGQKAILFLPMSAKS

[7] = mitochondrial membrane potential change in A549 cells, profiling panel, cell-based, JC-1 fluorescence, basal, 24 h, 100 nL (AID 1138); conditions: higher = more signal;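 note: A549 lung adenocarcinoma cells under basal conditions with no added stimulus; test concentration not given here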
Lefty1 = Lefty1 binders on small-molecule microarrays, primary screen, biochemical, small-molecule microarray, 635/667 nm fluorescence (AID 1139); conditions: small-molecule microarray binding, fluorescence 635/667; higher = more signal
[8] = system: wheat germ agglutinin (Triticum aestivum), Alexa647-labelled; experiment: wheat germ agglutinin binders on compound microarrays, profiling panel, artefact control for SMM control-protein annotation, biochemical, small-molecule microarray, 635/667 nm fluorescence (AID 1140); conditions: WGA-A647 binding, 635 nm fluorescence, higher = more signal;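 note: score merges 667 nm feature emission with signal to noise over triplicate slides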
[9] = target: Luciferin 4-monooxygenase (Photinus pyralis) (UniProt P08659); experiment: firefly luciferase enzyme inhibitors, primary screen, biochemical, luminescence, purified enzyme, 2006 set (AID 1141); conditions: SteadyGlo luminescence, 30 min, higher = more signal, called active from +8 up or from −8 down;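 note: cell-free assay with purified firefly luciferase at 100 ng per well in PBS; test concentration not given here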
Luciferin 4-monooxygenase (Photinus pyralis), sequence (P08659 whole entry, looked up): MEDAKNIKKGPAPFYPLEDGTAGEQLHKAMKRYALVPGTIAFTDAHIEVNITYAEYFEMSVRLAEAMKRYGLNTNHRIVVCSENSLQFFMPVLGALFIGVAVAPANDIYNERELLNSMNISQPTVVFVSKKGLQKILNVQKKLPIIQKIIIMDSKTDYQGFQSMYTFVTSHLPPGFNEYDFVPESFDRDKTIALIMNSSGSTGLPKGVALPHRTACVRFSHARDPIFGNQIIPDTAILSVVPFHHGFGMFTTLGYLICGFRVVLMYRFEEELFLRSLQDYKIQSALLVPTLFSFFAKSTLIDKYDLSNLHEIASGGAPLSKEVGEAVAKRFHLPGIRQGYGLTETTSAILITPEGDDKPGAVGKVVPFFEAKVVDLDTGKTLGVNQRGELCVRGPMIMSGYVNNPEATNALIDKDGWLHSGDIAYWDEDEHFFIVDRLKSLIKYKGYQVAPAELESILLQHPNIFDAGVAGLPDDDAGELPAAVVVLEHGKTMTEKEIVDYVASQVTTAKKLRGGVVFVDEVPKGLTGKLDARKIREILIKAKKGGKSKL

[10] = system: Wnt5a (protein binding on small-molecule microarray); experiment: Wnt5a binders on small-molecule microarray, primary screen, biophysical, 635/667 nm fluorescence (AID 1142); conditions: 635 nm fluorescence, higher = more signal;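 note: fluorescence read at 667 nm with signal to noise per printed feature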
[11] = cell viability in Huh7 cells, primary screen, cytotoxicity control for HCV replication inhibitor project, CellTiter-Glo luminescence, basal, 48 h (AID 1143); conditions: Huh7 HCV replicon, higher = more signal, called active from +8 up or from −8 down;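 note: Huh7 hepatoma cells carrying a hepatitis C replication reporter with no stimulus; test concentration not given here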
[12] = P. aeruginosa biofilm formation inhibitors, primary screen, PAO1 strain, BacTiter-Glo luminescence, LB-PBS (AID 1144); conditions: 12 h, higher = more signal
[13] = CREB reporter modulators without forskolin, primary screen, cell-based, PC12, CRE-LacZ reporter, unstimulated (AID 1145); conditions: no forskolin, luminescence, 4.5 h, higher = more signal, called active from +8 up or from −8 down
[14] = CREB reporter modulators under forskolin, primary screen, cell-based, PC12, CRE-LacZ reporter, forskolin-stimulated (AID 1146); conditions: luminescence, 4.5 h, higher = more signal, called active from +8 up or from −8 down;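 note: PC12 cells with 6xCRE LacZ reporter stimulated by forskolin 10 µM; beta-galactosidase reporter signal reflecting CREB driven transcription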
[15] = target: Streptavidin (Streptomyces avidinii) (UniProt P22629); experiment: streptavidin binders on small-molecule microarray, primary screen, artefact control for SMM compound annotation, biophysical, 635/667 nm fluorescence (AID 1147); conditions: streptavidin binding, higher = more signal;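 note: signal reflects streptavidin binding to arrayed compounds as a control protein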
Streptavidin (Streptomyces avidinii), sequence (P22629 whole entry, looked up): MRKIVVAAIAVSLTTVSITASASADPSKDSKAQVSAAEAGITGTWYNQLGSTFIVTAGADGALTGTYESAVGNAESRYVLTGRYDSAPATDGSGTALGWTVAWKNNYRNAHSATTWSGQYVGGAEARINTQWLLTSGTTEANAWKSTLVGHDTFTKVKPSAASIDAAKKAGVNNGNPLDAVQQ

[16] = small-molecule binders of probe aInhba, primary screen, biochemical, small-molecule microarray, 635/667 nm fluorescence (AID 1148); conditions: higher = more signal;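 note: score merges 667nm spot fluorescence with signal-to-noise for antibody binding to printed compounds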
Torsin-1A (Homo sapiens) [17] = target: Torsin-1A (Homo sapiens) (UniProt O14656); experiment: torsin A binders from cell lysate, primary screen, small-molecule microarray, wild-type, 635/667 nm (AID 1149); conditions: COS7 hTOR1A-WT lysate, 635 nm fluorescence, higher = more signal
Torsin-1A (Homo sapiens), sequence (O14656 whole entry, looked up): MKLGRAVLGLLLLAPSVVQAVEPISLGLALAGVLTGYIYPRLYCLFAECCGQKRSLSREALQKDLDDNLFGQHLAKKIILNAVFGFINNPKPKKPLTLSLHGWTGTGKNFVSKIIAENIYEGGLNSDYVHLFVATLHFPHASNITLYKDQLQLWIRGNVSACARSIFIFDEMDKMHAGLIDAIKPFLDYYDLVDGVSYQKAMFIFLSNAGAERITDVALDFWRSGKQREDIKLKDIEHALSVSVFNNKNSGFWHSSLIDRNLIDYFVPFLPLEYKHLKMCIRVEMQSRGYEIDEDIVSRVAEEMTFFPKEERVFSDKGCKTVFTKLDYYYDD

Torsin-1A (Homo sapiens) [18] = target: Torsin-1A (Homo sapiens) (UniProt O14656); experiment: small-molecule binders of mutant TOR1A in lysate, primary screen, cell lysate, small-molecule microarray, COS7 lysate, 635/667 nm fluorescence (AID 1150); conditions: COS7 hTOR1A mutant lysate, 635 nm fluorescence, higher = more signal;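 note: score pools 667 nm emission and signal to noise measuring lysate protein binding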
[19] = system: Sonic hedgehog protein (Shh); experiment: small-molecule binders of Shh protein, primary screen, biochemical, small-molecule microarray, 635/667 nm fluorescence (AID 1151); conditions: small-molecule microarray binding, 635 nm fluorescence; higher = more signal;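 note: Shh protein binding to compounds spotted on small-molecule microarray slides; score combines spot fluorescence intensity with signal-to-noise across triplicate slides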

| SMILES | composite z-score [1] | composite z-score [2] | composite z-score [3] | composite z-score [4] | composite z-score [5] | composite z-score [6] | z-score [7] | composite z-score (Lefty1) | composite z-score [8] | z-score [9] | composite z-score [10] | z-score [11] | z-score [12] | z-score [13] | z-score [14] | composite z-score [15] | composite z-score [16] | composite z-score (Torsin-1A (Homo sapiens) [17]) | composite z-score (Torsin-1A (Homo sapiens) [18]) | composite z-score [19] |
| --- | --- | --- | --- | --- | --- | --- | --- | --- | --- | --- | --- | --- | --- | --- | --- | --- | --- | --- | --- | --- |
| COC(=O)C1(CC(C)C)C=C2C(=C(C(C)C)C(=O)C2C)CN1 (stereo not given) | 0.928 | -1.05 | 0.208 | -0.653 | -1.04 | -0.688 | 0.44 | -0.746 | 0.323 | 1.66 (inactive) | -0.187 | 0.254 (inactive) | 0.825 (inactive) | 1.34 (inactive) | -0.872 (inactive) | -0.469 | -0.0791 | -0.742 | -0.15 | -0.702 |
| CCOC(=O)C1=C[C@@H](C(C)(C)C)N(S(=O)(=O)c2ccc(C)cc2)[C@H]1c1ccccc1Cl | 1.31 | 1.2 | 0.393 | 0.776 | 0.953 | 0.119 | 3.94 | 0.386 | 1.18 | 0.927 (inactive) | 0.548 | -3.79 (inactive) | 1.6 (inactive) | 0.986 (inactive) | 1.53 (inactive) | 1.11 | 0.029 | 0.296 | 0.315 | 0.577 |
| C=CCC(OC(C)=O)[C@@H]1[C@@H](N(Cc2cccc3ccccc23)C(=O)c2ccc(-c3ccccc3)cc2)c2cc(OCCCO)ccc2N1C(=O)c1ccc2ccccc2n1 (stereo not given in full) | 0.112 | 0.263 | 0.0785 | 0.677 | 0.537 | -0.0329 | -0.0419 | 0.752 | 0.922 | 0.222 (inactive) | -0.133 | -0.205 (inactive) | 0.409 (inactive) | 0.106 (inactive) | 0.481 (inactive) | 0.582 | 0.195 | 0.178 | 0.309 | 0.664 |
| COCCOC(=O)N1C(=O)[C@@]2(c3cc(C#CCC(C(=O)OC)C(=O)OC)ccc31)[C@H](c1ccc(OCCO)cc1)N1[C@H](c3ccccc3)[C@H](c3ccccc3)OC(=O)[C@H]1[C@@H]2C(=O)N1CCCCCCC1 | 1 | 1.21 | 0.899 | 0.686 | 1.5 | 0.614 | -0.83 | 0.958 | 1.37 | -1.62 (inactive) | 0.803 | -1.67 (inactive) | -0.147 (inactive) | -0.467 (inactive) | -0.553 (inactive) | 2.53 | 1.91 | 2.42 | 1.98 | 1.58 |
| CC1(C)OC[C@@]23C=C(Br)[C@@H](C[C@H]12)[C@@]1(CO1)C3=O | 0.424 | 0.62 | 0.139 | 0.149 | 0.369 | 0.122 | 0.582 | 0.439 | 0.0477 | -0.0228 (inactive) | 0.0405 | 0.661 (inactive) | 0.844 (inactive) | 0.494 (inactive) | 0.925 (inactive) | -0.0131 | -0.0331 | 0.667 | 0.483 | 0.474 |
| CCCCCCCCCCC(O)C1C=CC2C(=O)N(C)C(=O)C2N1N1CCCCC1 (stereo not given) | 0.373 | -0.768 | 0.0399 | -1.27 | -2.14 | -1.02 | 0.44 | -1.84 | -0.325 | -0.224 (inactive) | -0.542 | -0.6 (inactive) | 0.816 (inactive) | 0.0569 (inactive) | 1.39 (inactive) | -0.862 | -0.0762 | -0.0728 | 0.522 | -1.89 |
| CC(C)N1CC=CC23O[C@@H]4C=CCCOC(=O)C4[C@H]2C(=O)N(CCCCCO)[C@@H]3C1=O (stereo not given in full) | 3 | -0.349 | -0.133 | 0.834 | -1.21 | -0.886 | 1.34 | -0.376 | 0.717 | 0.0137 (inactive) | -0.135 | 0.317 (inactive) | -1.18 (inactive) | 0.199 (inactive) | -0.695 (inactive) | 1.88 | -0.224 | -1.35 | -1.12 | 0.0551 |
| COCCOC(=O)N1C(=O)[C@@]2(c3cc(C#CC4=CCCCC4)ccc31)[C@H](c1ccccc1OCCO)N1[C@H](c3ccccc3)[C@H](c3ccccc3)OC(=O)[C@H]1[C@@H]2C(N)=O | 1.48 | 1.17 | 0.539 | 0.83 | 1.06 | 1.36 | -1.8 | 0.91 | -0.0974 | -1.74 (inactive) | 0.288 | -6.61 (inactive) | -1.73 (inactive) | -2.37 (inactive) | -1.6 (inactive) | 0.771 | -0.115 | 1.21 | 0.137 | 1.7 |
| C=CCNC(=O)[C@H]1[C@@H]2C(=O)O[C@@H](c3ccccc3)[C@@H](c3ccccc3)N2[C@@H](c2ccc(O)cc2)[C@]12C(=O)Nc1ccc(C#CC3=CCCCC3)cc12 | 1.3 | 1.02 | 0.0897 | 0.531 | 0.886 | 0.355 | 0.88 | 0.916 | 0.622 | 0.0736 (inactive) | 0.121 | -3.15 (inactive) | -0.0901 (inactive) | -0.671 (inactive) | 0.21 (inactive) | 1.18 | 0.616 | 1.75 | 0.462 | 2 |
| C=C(COC)/C(=C/C[C@H](OC(=O)c1ccncc1)c1cccc(OCCO)c1)c1cnc2ccccc2c1 | 2.08 | 1.22 | 0.521 | 0.893 | 1.36 | 0.694 | 0.365 | 1.62 | 1.4 | -0.631 (inactive) | 0.154 | 0.0839 (inactive) | 0.0918 (inactive) | 0.769 (inactive) | 0.506 (inactive) | 1.7 | 0.322 | 0.839 | 0.897 | 2.02 |
